Test results: PubChem BioAssay AID430 (Sanford-Burnham Center for Chemical Genomics, 2006)
In all, about 63,000 compounds went through this assay and about 1,100 (1.7%) were called active. The sample holds actives, similar compounds and a random draw of the others, so the mix is not that of the screen. Measured potencies and affinities stand elsewhere. A number with no mark means an inactive call. No stated cut-off is given here; in the data, active means cytotoxicity above about 50%; inactive means the rest.

Experiment: HPDE-C7 pancreatic duct cell viability loss – fluorescence, HTS (AID 430);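 further: cells exposed to compound for 48 hours before viability readout; 0% = vehicle and 100% = reference cytotoxic drug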
Conditions: HPDE-C7 pancreatic duct cells viability, at 10 µM, active compounds read high

Compared with Cc1ccccc1CSc1ncc(C#N)c(N)n1, Cc1nc(SCc2ccccc2)c(C(F)(F)F)c(=O)[nH]1 is higher in cytotoxicity: -10.1% for the first, 2.3% for the second.

Going from COc1ccc(Nc2cc(C(=O)NCCCN3CCN(C)CC3)c3ccccc3n2)c(OC)c1 to Cc1cc(C(=O)OCC(=O)N2CCN(c3ccccc3)CC2)c2ccccc2n1, the cytotoxicity falls from 2% to -8.3%.

Compared with Cc1csc(C(C#N)C(=O)c2ccncc2)n1 (configuration not stated), CC(=O)c1cccc(NC(=O)Cc2cccs2)c1 is higher in cytotoxicity: -11% for the first, -5.3% for the second.

First: Cc1ccc(-n2c3c(cc(C(=O)Nc4cccc(C)n4)c2=O)C(=O)CCC3)cc1
Second: Cc1cccc(NC(=O)c2cc3c(n(-c4ccccc4)c2=O)CCCC3=O)n1
The cytotoxicity of the first is lower: -27.7% for the first, 9.4% for the second.

Going from COC(=O)c1cc(OC)c(OC)cc1-n1cnc2cc(OC)c(OC)cc2c1=O to COc1ccc(CCN2CC(C#N)=C3c4cc(OC)c(OC)cc4CCN3C2)cc1OC, the cytotoxicity rises from -9.2% to -1.5%.

Compared with Cc1cccc(NC2=NC3(CCCCC3)N=C(N)N2)c1C, CSc1nc2ccc(S(=O)(=O)NC3CCCCC3)cc2s1 is higher in cytotoxicity: -3.7% for the first, 6.9% for the second.

First: CCOc1ccc(NC(=O)CN2C(=O)COc3ccc(Cl)cc32)cc1
Second: Cc1ncoc1C(=O)Nc1ccc(Oc2ccccc2)cc1
The cytotoxicity of the first is higher: -2% for the first, -20.9% for the second.

Compared with CCOC(=O)c1ccc2c(c1)nc(SC/C(O)=C(\C#N)c1nc3ccccc3[nH]1)n2CC, CCn1c(Cc2ccc(OC)cc2)nnc1SCC(=O)Nc1nc2ccccc2s1 is lower in cytotoxicity: 16.2% for the first, -6% for the second.

Going from Cc1nnc(SCc2ccc(Cl)cc2)n1CC1CCCO1 (configuration not stated) to COc1ccc(-n2nnc3c(SCC(=O)NCC4CCCO4)ncnc32)cc1 (configuration not stated), the cytotoxicity falls from 2.4% to -2.3%.

Going from O=C(O)CSc1nnc(-c2ccccc2)o1 to CC(=O)c1cnc2cc(-c3ccccc3)nn2c1C, the cytotoxicity falls from 0.1% to -20.8%.

Compared with Cc1nnc(SCC(=O)n2c3c(c4ccccc42)CCCC3)s1, CCOC(=O)C(C)Sc1nnc(Cn2c(=O)sc3ccccc32)n1-c1ccccc1 (configuration not stated) is higher in cytotoxicity: -1% for the first, 18.4% for the second.

First: CC1CCCCN1S(=O)(=O)c1coc(C(N)=O)c1 (configuration not stated)
Second: CC(OC(=O)C1CCN(S(=O)(=O)c2ccccc2)CC1)C(=O)Nc1ncc(Cl)cc1Cl (configuration not stated)
The cytotoxicity of the first is lower: -2.9% for the first, -0.7% for the second.

First: CC(=O)NC(C)C12CC3CC(CC(C(=O)O)(C3)C1)C2 (configuration not stated)
Second: CCOC(=O)N1CCN(C(=O)C2CCC(C(=O)N3CCN(C(=O)OCC)CC3)CC2)CC1 (configuration not stated)
The cytotoxicity of the first is lower: -6.6% for the first, -3.2% for the second.

Compared with Cc1ccc(S(=O)(=O)Nc2ccc3nc(N)sc3c2)cc1, Cc1ccc(Nc2nc(C)c(CCC(C)C)c(=O)[nH]2)cc1 is higher in cytotoxicity: -16.3% for the first, 7.1% for the second.

First: CCOc1cccc(/C(O)=C2/C(=O)C(=O)N(CCOC)C2c2ccc(C)o2)c1 (configuration not stated)
Second: CCC(CC)C(=O)Nc1cccc(C(=O)NCc2ccco2)c1
The cytotoxicity of the first is higher: -8% for the first, -24.1% for the second.

Going from Cc1cc(C)nc(N2CCC(CNC(=O)CCc3ccccc3)CC2)n1 to O=C(CCc1nc2ccccc2[nH]1)Nc1ccccc1, the cytotoxicity rises from -11.3% to -8.6%.

First: CCOC(=O)c1c(C)c(C(=O)Nc2ccc3c(c2)OCCO3)c(C)n1CC
Second: CCOC(=O)c1c(C)c(C(=O)Nc2ccccc2)c(C)n1CC
The cytotoxicity of the first is higher: 17.2% for the first, 4.4% for the second.

First: CC(C)NS(=O)(=O)c1ccc(CCC(=O)O)cc1
Second: O=C(O)c1ccc(CNC(=O)c2ccc(Br)o2)cc1
The cytotoxicity of the first is lower: -5.7% for the first, 0.5% for the second.

Going from CC1=C(C(N)=O)C(c2cccnc2)n2nc(-c3cccc(C)c3)nc2N1 (configuration not stated) to Cc1onc(-c2ccccc2)c1C(=O)NCc1cccnc1, the cytotoxicity rises from -15.3% to 4.9%.

First: CCc1cc(C(=O)COc2ccccc2F)c(O)cc1O
Second: CCc1cc(C(=O)Cc2nc3ccccc3[nH]2)c(O)cc1O
The cytotoxicity of the first is lower: 5.5% for the first, 9.1% for the second.

Going from CCc1cc(C(=O)Cc2cnn(-c3ccccc3)c2)c(O)cc1O to CCCc1cc(C(=O)Cc2ccc(C(=O)OCC)o2)c(O)cc1O, the cytotoxicity rises from 14.9% to 24%.

Compared with Cc1nc(Nc2ccccc2)[nH]c(=O)c1CCC(C)C, Cc1cc(Nc2nc3ccccc3[nH]c2=O)n(-c2ccccc2)n1 is higher in cytotoxicity: -16.8% for the first, 8% for the second.

First: Cc1ccc(-c2nn(CC(=O)NCCN3CCOCC3)c(=O)c3ccccc23)cc1
Second: O=C(Cn1nc(-c2ccccc2)c2ccccc2c1=O)NCCN1CCOCC1
The cytotoxicity of the first is higher: 0.5% for the first, -11.2% for the second.

Going from CC(NC(=O)c1cccs1)c1ccc2c(c1)OCO2 (configuration not stated) to O=C(CC(SCCO)c1ccc2c(c1)OCO2)c1ccco1 (configuration not stated), the cytotoxicity rises from -2.3% to 1.4%.

Going from O=C(CSCc1ccco1)c1cccs1 to O=C(CSc1nnc(-c2ccc(O)cc2)n1Cc1ccco1)c1cccs1, the cytotoxicity rises from -7.2% to -1.1%.

First: COc1ccc(N2CCN(C(=O)CSc3ccccc3N)CC2)cc1
Second: CCc1ccccc1N(CC(=O)N1CCN(c2ccccc2)CC1)S(C)(=O)=O
The cytotoxicity of the first is lower: -6.2% for the first, -3% for the second.

Going from O=C(CCCSc1nc(-c2ccco2)cc(C(F)(F)F)n1)NCc1cccs1 to O=C(Cc1cccs1)Nc1ccc(NC(=O)c2ccco2)cc1, the cytotoxicity falls from -4.3% to -14.5%.

Compared with Cc1c(Cl)cccc1NC(=O)Cn1cccc1, Cc1occc1C(=O)Nc1cccc(C(=O)NCc2ccccc2)c1 is lower in cytotoxicity: 3.2% for the first, -18% for the second.

First: O=C(CN(Cc1ccco1)C(=O)CNS(=O)(=O)c1ccc(F)cc1)NCc1ccc(F)cc1
Second: O=C(CN(Cc1ccco1)C(=O)CNS(=O)(=O)c1ccccc1)NCc1ccc(F)cc1
The cytotoxicity of the first is lower: -4% for the first, -1.3% for the second.

Going from OCCNc1nc(Nc2ccccc2)nc(Nc2ccccc2)n1 to CCn1c(Cc2ccccc2)nnc1SCC(=O)Nc1nc2ccccc2s1, the cytotoxicity falls from 2.2% to -5%.

Compared with CC(C)n1c(Nn2cnnc2)nc2ccccc21, c1ccc2oc(NC3=NCN(CC4CCCO4)CN3)nc2c1 (configuration not stated) is lower in cytotoxicity: 3.1% for the first, -19.3% for the second.

Going from O=C(CSc1nnc(-c2cccnc2)n1Cc1ccco1)c1ccccc1 to O=C(NCc1ccco1)c1cccc(NC(=O)c2ccccc2)c1, the cytotoxicity rises from -18.2% to 10.1%.

Going from O=C(c1cccc2ccccc12)N1CCN(CC2CC=CCC2)CC1 (configuration not stated) to CCOCCCNC(=O)C(c1ccc(Cl)cc1)N1CCN(C(=O)c2ccco2)CC1 (configuration not stated), the cytotoxicity rises from -22% to -11.6%.

First: O=C(NCc1ccccc1)c1cccc(NC(=O)c2ccco2)c1
Second: O=C(Nc1ccc(O)cc1)c1ccc(C(=O)c2ccccc2)o1
The cytotoxicity of the first is higher: 44.7% for the first, -1.5% for the second.

First: CCOC(=O)c1c(-c2cccs2)csc1NC(=O)CCCC(=O)O
Second: COC(=O)c1c(-c2cccs2)csc1NC(=O)CN1CCOCC1
The cytotoxicity of the first is higher: 8.6% for the first, -10.4% for the second.

First: CCOC(=O)c1ccc(NC(=O)CSc2nc3c(c(=O)n2C)SC(C)C3)cc1 (configuration not stated)
Second: CCn1c(SCC(=O)Nc2cccc(C)c2)nc2c(c1=O)SC(C)C2 (configuration not stated)
The cytotoxicity of the first is lower: 1.1% for the first, 3.7% for the second.

First: COC(=O)c1ccc(C(=O)Nc2ccc(N)cc2N)cc1
Second: O=C(NCc1ccco1)c1cc(-c2ccc(Cl)cc2)on1
The cytotoxicity of the first is lower: -13.9% for the first, 5.9% for the second.

Compared with c1ccc(N(c2ccccc2)c2nc(N3CCOCC3)nc(N3CCOCC3)n2)cc1, COC(=O)C1(C)Nc2ccccc2C(=O)N1c1ccccc1C (configuration not stated) is lower in cytotoxicity: 4.8% for the first, 2.8% for the second.

Going from CCC1(CC)Nc2ccccc2C(=O)N1c1ccc(NC(C)=O)cc1 to CC1(C)c2ssc(=S)c2-c2ccccc2N1C(=O)c1ccco1, the cytotoxicity falls from 10.6% to -13.6%.

Compared with Cc1cc(OCCCCCNCCO)ccc1Cl, CC(C)Cc1cc(C(=O)NCc2cccs2)no1 is lower in cytotoxicity: 18.7% for the first, -21.1% for the second.

First: N#C/C(C(=O)c1ccccc1)=C1/CCCN1
Second: O=C(c1ccccc1)N(Cc1ccc(F)cc1)C1CCS(=O)(=O)C1 (configuration not stated)
The cytotoxicity of the first is higher: 10.8% for the first, -9.7% for the second.

Compared with CCN(CC)C(=O)CSc1ncnc2c1nnn2-c1ccc(OC)cc1, CCOC(=O)Cn1cnc2c(C#N)c3n(c2c1=O)CCCCC3 is higher in cytotoxicity: -17.1% for the first, -8.7% for the second.

With Cc1c(Br)c(C(F)(F)F)nn1CC(=O)NCC1CCCO1 (configuration not stated) the cytotoxicity was -17.2%.

In the case of COc1ccc(-n2c3c(cc(C(=O)Nc4ccc5c(c4)C(=O)NC5=O)c2=O)C(=O)CCC3)cc1, the cytotoxicity is reported as 58.8% (active).
In the case of O=C(CSc1nnc(-c2ccccc2)o1)n1c2c(c3ccccc31)CCCC2, the cytotoxicity is reported as 53.3% (active).
In the case of CSc1nc2ccc(NS(=O)(=O)c3ccc(Cl)s3)cc2s1, the cytotoxicity is reported as 55.3% (active).
In the case of CCOC(=O)c1c(C)c(C(=O)Nc2ccc(N(C)C)cc2)c(C)n1CC, the cytotoxicity is reported as 54.2% (active).
With CCCc1cc(C(=O)Cc2ccc(F)cc2)c(O)cc1O the cytotoxicity was 78.8% (active).
In the case of CCc1cc(C(=O)Cc2ccc(F)cc2)c(O)cc1O, the cytotoxicity is reported as 54.4% (active).
With Cc1nc(Nc2ccc(F)cc2)[nH]c(=O)c1CCC(C)C the cytotoxicity was 62.1% (active).
For O=c1c2cccc3c2c(nn1CN1CCOCC1)-c1ccccc1-3, the cytotoxicity was 53% (active).
For O=C(CC(SCc1ccco1)c1ccc(O)cc1)c1cccs1 (configuration not stated), the cytotoxicity was 54.4% (active).
With O=C(CC(SCCO)c1ccc2c(c1)OCO2)c1cccs1 (configuration not stated) the cytotoxicity was 54.5% (active).
With O=C(CN(Cc1ccco1)C(=O)CNS(=O)(=O)c1ccc(Cl)cc1)NCc1ccc(F)cc1 the cytotoxicity was 70% (active).
For O=C(Cc1cccs1)Nc1cccc(C(=O)Nc2ccco2)c1, the cytotoxicity was 54.2% (active).
In the case of Cc1ccc(C(=O)Nc2cccc(C(=O)NCc3ccco3)c2)cc1, the cytotoxicity is reported as 62.7% (active).
With CCOC(=O)c1c(-c2cccs2)csc1NC(=O)CN1CC(C)OC(C)C1 (configuration not stated) the cytotoxicity was 61.1% (active).
In the case of CCOC(=O)c1ccc(NC(=O)CSc2nc3c(c(=O)n2CC)SC(C)C3)cc1 (configuration not stated), the cytotoxicity is reported as 55.3% (active).
With CC1(C)Nc2ccc(O)cc2-c2c1ssc2=S the cytotoxicity was 67.4% (active).
For CCn1c(SCC(=O)Nc2nc3ccccc3s2)nnc1-c1ccc(OC)cc1, the cytotoxicity was 58.5% (active).
